Assay results taken from publication PMC7862700, “An all-to-all approach to the identification of sequence-specific readers for epigenetic DNA modifications on cytosine”.

How the values were obtained:
Assay in all cases: DAPPL (digital affinity profiling via proximity ligation, sequencing); 10 mM Tris-HCl pH 7.5, 50 mM NaCl, 1 mM DTT, 4% glycerol, room temperature, 30 min; GST-TFs on glutathione beads, 16-mer random dsDNA library, 0.1% formaldehyde crosslink after washing; high values mean tight binding
Conditions in all cases: protein: recombinant; tags: N-terminal GST; dsDNA, one strand shown
[1] = molecular target: T1, FLI1 (Homo sapiens, UniProt Q01543 1-452)
T1 sequence: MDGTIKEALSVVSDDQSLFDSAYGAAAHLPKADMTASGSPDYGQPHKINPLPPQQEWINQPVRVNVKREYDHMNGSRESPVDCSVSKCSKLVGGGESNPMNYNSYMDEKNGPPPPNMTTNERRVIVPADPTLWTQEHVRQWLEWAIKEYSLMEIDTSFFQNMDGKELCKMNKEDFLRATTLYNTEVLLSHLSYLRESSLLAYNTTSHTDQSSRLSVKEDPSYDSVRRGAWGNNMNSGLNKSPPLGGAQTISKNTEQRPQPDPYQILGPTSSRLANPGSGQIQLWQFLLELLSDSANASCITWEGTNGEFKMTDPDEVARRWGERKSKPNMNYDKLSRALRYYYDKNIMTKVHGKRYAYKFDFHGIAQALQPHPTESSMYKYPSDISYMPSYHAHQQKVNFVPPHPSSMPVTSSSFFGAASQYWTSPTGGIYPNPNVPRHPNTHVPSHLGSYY
Summary of the method: (§1)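 Human transcription factors were made in yeast as GST fusions, captured on glutathione beads and barcoded with DNA. With a tag-only sample included, the pool was incubated with 200 nmole of a random double-stranded 16-mer DNA library in Tris/NaCl/DTT/glycerol buffer at room temperature for 30 min, then crosslinked with 0.1% formaldehyde after washing, ligated by proximity, amplified and sequenced. For binding signal, each hexamer's read frequency for a factor is divided by its frequency for the tag-only sample.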

[2] = molecular target: T2, ELK1 (Homo sapiens, UniProt P19419 1-428)
T2 sequence: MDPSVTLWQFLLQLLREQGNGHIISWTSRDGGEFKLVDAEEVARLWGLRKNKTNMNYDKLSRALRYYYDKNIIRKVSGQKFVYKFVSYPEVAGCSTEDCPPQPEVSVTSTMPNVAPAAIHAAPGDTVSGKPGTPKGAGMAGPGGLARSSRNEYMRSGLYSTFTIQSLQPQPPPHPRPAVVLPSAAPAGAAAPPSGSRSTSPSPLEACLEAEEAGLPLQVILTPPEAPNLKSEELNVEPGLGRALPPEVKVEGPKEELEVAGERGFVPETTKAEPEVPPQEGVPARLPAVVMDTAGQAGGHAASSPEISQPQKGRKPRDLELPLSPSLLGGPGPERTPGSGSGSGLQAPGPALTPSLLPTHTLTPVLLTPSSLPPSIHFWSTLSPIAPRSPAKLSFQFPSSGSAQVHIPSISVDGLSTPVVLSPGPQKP
Summary of the method: as §1

[3] = molecular target: T3, GABPA (Homo sapiens, UniProt Q06546 1-454)
T3 sequence: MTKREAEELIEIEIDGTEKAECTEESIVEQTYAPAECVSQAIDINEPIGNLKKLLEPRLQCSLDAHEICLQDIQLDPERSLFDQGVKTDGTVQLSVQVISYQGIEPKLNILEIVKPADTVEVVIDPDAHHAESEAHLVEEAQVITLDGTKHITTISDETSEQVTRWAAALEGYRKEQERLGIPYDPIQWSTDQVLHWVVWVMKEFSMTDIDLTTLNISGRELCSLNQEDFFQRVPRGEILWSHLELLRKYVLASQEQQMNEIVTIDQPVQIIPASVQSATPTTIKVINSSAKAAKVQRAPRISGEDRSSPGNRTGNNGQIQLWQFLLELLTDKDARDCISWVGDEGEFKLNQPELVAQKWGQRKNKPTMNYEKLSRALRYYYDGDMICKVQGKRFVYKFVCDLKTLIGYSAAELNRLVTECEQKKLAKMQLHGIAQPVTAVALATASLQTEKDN
Summary of the method: as §1

[4] = molecular target: T4, ERG (Homo sapiens, UniProt P11308 1-479)
T4 sequence: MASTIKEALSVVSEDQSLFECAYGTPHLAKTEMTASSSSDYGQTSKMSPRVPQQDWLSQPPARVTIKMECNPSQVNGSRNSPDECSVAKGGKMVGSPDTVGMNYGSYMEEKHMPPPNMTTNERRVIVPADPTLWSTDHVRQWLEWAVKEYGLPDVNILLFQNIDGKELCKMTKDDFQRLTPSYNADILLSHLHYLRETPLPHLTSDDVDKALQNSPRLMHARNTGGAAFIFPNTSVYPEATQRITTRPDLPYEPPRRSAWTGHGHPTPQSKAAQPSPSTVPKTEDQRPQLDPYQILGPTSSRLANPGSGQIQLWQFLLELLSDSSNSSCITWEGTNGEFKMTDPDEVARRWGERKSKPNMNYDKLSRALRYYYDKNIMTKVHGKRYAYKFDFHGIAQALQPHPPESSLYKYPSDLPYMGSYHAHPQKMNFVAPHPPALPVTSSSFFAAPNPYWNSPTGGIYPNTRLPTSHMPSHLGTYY
Summary of the method: as §1

[5] = molecular target: ELF1 (Homo sapiens, UniProt P32519 1-619)
Summary of the method: as §1

[6] = molecular target: T5, EHF (Homo sapiens, UniProt Q9NZC4 1-300)
T5 sequence: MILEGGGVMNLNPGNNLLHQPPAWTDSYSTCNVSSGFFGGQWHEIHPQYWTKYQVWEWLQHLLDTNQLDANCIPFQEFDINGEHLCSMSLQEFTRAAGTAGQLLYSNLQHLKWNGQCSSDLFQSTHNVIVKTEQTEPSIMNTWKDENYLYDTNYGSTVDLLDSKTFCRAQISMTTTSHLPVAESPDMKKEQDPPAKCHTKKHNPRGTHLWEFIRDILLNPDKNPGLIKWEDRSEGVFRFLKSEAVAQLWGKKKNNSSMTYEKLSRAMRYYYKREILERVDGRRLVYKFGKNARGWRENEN
Summary of the method: as §1

[7] = molecular target: SPI1 (Homo sapiens, UniProt P17947 1-270)
Summary of the method: as §1

[8] = molecular target: SPIB (Homo sapiens, UniProt Q01892 1-262)
Summary of the method: as §1

[9] = molecular target: T6, ELK3 (Homo sapiens, UniProt P41970 1-407)
T6 sequence: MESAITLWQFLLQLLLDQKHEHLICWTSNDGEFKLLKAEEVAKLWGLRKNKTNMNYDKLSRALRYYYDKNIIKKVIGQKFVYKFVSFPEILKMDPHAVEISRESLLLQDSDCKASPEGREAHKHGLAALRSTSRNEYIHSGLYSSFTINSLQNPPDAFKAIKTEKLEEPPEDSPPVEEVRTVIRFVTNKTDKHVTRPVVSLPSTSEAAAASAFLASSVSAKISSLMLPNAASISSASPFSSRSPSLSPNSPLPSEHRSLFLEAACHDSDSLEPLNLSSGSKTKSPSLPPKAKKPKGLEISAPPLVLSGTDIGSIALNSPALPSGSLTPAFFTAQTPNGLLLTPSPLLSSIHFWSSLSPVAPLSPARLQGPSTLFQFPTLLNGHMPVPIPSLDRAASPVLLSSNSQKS
Summary of the method: as §1

[10] = molecular target: T7, FEV (Homo sapiens, UniProt Q99581 1-238)
T7 sequence: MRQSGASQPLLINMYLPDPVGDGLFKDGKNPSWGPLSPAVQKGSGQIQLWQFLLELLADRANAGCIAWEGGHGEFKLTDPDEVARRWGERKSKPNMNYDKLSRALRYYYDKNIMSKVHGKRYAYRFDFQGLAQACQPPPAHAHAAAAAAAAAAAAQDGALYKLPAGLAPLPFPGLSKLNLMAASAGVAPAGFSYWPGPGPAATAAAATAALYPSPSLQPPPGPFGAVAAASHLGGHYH
Summary of the method: as §1

[11] = molecular target: ETV5 (Homo sapiens, UniProt P41161 1-510)
Summary of the method: as §1

[12] = molecular target: T8, SPIC (Homo sapiens, UniProt Q8N5J4 1-248)
T8 sequence: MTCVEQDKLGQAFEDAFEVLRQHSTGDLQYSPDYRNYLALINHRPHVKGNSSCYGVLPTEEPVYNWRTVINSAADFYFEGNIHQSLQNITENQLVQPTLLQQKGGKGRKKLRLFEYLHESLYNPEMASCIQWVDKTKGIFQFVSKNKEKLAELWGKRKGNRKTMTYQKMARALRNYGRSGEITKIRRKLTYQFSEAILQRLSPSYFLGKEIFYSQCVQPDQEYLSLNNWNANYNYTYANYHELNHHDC
Summary of the method: as §1

[13] = molecular target: ELF4 (Homo sapiens, UniProt Q99607 1-663)
Summary of the method: as §1

[14] = molecular target: T9, ELK4 (Homo sapiens, UniProt P28324-2 1-405)
T9 sequence: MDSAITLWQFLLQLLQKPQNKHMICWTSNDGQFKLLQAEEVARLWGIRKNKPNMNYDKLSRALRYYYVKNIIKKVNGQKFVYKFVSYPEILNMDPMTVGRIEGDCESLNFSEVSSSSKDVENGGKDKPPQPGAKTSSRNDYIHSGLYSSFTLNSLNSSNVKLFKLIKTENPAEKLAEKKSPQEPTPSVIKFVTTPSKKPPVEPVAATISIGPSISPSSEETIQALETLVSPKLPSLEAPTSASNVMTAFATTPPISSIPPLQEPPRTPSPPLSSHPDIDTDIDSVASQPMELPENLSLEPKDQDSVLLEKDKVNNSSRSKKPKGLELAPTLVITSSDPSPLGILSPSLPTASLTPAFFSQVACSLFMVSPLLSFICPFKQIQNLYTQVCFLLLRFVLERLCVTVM
Summary of the method: as §1

[15] = molecular target: T10, ETV2 (Homo sapiens, UniProt O00321 1-342)
T10 sequence: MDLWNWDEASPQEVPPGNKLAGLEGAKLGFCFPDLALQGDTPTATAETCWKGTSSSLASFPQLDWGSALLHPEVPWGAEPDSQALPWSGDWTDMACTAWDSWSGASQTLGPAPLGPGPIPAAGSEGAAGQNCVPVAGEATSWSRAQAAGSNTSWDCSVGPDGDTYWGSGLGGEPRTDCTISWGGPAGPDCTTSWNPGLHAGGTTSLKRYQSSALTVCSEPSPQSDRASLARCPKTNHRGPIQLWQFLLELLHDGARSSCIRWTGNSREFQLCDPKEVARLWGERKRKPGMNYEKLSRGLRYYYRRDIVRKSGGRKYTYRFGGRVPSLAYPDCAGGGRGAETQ
Summary of the method: as §1

[16] = molecular target: T11, ELF3 (Homo sapiens, UniProt P78545 1-371)
T11 sequence: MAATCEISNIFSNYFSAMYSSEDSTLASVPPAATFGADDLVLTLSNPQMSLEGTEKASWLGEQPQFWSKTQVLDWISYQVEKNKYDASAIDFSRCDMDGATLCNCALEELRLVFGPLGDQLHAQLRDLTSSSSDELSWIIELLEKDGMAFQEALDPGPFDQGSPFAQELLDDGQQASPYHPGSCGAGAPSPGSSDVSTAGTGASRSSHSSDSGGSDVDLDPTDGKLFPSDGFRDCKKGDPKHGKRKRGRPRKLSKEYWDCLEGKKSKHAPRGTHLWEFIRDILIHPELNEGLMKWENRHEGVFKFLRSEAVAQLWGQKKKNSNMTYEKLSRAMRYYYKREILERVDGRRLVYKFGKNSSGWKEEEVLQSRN
Summary of the method: as §1

[17] = molecular target: CRX (Homo sapiens, UniProt O43186 1-299)
Summary of the method: as §1

[18] = molecular target: ETV1 (Homo sapiens, UniProt P50549 1-477)
Summary of the method: as §1

Chain of ELF4 (Q99607 whole entry): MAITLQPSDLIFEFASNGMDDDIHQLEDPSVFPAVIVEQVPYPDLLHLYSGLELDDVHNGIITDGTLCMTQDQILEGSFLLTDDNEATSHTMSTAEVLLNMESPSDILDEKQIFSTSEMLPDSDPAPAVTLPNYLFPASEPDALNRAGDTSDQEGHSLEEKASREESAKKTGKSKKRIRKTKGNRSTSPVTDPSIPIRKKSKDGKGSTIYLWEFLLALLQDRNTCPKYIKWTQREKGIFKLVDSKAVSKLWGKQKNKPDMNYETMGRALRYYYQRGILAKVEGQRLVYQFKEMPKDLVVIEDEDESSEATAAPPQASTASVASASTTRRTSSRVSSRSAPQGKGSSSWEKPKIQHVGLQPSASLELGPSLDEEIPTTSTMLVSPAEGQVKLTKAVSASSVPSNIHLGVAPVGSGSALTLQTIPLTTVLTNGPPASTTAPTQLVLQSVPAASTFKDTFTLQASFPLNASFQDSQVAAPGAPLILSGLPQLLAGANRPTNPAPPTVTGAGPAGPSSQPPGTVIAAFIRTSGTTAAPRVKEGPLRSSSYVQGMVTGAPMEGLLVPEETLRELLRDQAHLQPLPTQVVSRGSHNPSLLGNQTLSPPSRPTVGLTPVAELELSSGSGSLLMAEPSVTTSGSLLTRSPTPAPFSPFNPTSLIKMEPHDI
Chain of SPIB (Q01892 whole entry): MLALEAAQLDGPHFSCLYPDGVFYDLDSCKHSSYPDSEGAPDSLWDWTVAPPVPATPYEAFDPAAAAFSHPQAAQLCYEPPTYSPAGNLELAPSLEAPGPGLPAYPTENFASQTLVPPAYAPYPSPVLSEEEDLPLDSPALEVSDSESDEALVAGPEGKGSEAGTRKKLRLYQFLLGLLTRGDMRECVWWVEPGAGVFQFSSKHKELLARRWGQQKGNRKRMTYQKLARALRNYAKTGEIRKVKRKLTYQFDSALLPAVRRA
Chain of ETV1 (P50549 whole entry): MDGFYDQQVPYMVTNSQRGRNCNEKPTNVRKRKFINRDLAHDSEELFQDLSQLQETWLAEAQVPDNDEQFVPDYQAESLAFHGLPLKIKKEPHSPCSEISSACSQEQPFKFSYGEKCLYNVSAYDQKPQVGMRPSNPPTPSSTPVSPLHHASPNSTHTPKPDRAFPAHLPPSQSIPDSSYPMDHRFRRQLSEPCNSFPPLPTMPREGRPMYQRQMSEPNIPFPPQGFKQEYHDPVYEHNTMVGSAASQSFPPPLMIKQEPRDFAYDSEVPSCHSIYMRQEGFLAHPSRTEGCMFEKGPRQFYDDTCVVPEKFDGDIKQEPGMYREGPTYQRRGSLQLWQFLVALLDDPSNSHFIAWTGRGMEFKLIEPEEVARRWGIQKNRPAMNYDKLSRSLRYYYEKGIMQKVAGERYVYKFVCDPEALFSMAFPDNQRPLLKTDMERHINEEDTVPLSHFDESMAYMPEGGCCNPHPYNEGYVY
Chain of CRX (O43186 whole entry): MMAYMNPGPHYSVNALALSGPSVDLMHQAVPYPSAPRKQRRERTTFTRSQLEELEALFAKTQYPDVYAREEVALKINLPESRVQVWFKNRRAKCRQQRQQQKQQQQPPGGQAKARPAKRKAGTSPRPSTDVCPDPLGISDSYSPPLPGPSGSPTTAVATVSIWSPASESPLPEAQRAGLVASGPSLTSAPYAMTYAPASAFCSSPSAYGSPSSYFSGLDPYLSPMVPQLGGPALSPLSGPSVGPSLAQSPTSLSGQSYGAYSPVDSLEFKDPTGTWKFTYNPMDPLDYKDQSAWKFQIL
Chain of ETV5 (P41161 whole entry): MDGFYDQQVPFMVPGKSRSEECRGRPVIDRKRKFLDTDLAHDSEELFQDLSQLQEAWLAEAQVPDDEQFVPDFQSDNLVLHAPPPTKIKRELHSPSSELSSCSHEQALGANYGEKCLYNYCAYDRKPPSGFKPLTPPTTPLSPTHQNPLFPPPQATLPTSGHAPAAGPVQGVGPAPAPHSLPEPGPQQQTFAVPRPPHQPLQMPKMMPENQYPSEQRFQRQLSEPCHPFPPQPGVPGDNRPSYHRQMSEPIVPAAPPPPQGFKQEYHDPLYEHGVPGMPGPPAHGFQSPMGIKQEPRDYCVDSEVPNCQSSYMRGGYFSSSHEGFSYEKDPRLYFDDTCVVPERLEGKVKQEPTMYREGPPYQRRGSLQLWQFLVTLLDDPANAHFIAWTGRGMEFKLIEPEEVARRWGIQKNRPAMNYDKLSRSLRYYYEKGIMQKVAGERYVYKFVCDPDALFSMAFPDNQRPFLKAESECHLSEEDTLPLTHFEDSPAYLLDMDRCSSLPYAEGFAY
Chain of ELF1 (P32519 whole entry): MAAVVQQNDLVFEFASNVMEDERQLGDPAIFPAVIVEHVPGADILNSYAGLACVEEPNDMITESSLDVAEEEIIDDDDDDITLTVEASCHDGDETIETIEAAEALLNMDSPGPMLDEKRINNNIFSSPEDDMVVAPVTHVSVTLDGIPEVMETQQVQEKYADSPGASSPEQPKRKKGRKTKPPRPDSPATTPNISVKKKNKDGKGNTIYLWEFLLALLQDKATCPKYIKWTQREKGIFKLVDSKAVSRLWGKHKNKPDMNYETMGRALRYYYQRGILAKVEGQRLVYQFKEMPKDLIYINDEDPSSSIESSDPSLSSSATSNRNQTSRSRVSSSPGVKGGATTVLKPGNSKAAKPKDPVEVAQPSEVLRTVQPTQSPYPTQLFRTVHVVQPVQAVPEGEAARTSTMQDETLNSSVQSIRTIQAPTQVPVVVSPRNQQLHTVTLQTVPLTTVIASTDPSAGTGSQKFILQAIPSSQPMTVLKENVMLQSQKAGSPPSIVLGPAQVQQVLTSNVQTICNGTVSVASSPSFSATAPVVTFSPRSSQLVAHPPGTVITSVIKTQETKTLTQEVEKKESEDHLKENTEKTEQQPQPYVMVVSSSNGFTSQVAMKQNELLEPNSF

Row | Sequence | binding signal [1] | binding signal [2] | binding signal [3] | binding signal [4] | binding signal [5] | binding signal [6] | binding signal [7] | binding signal [8] | binding signal [9] | binding signal [10] | binding signal [11] | binding signal [12] | binding signal [13] | binding signal [14] | binding signal [15] | binding signal [16] | binding signal [17] | binding signal [18]
1 | AACGGC | 1.08 fold enrichment (6-mer frequency, TF over GST control) | 1.13 fold enrichment (6-mer frequency, TF over GST control) | 1.25 fold enrichment (6-mer frequency, TF over GST control) | 1.18 fold enrichment (6-mer frequency, TF over GST control) | 1.16 fold enrichment (6-mer frequency, TF over GST control) | 1.25 fold enrichment (6-mer frequency, TF over GST control) | 1.2 fold enrichment (6-mer frequency, TF over GST control) | 1.24 fold enrichment (6-mer frequency, TF over GST control) | 1.06 fold enrichment (6-mer frequency, TF over GST control) | 1.17 fold enrichment (6-mer frequency, TF over GST control) | 1.29 fold enrichment (6-mer frequency, TF over GST control) | 1.12 fold enrichment (6-mer frequency, TF over GST control) | 1.24 fold enrichment (6-mer frequency, TF over GST control) | 1.24 fold enrichment (6-mer frequency, TF over GST control) | 1.21 fold enrichment (6-mer frequency, TF over GST control) | 1.12 fold enrichment (6-mer frequency, TF over GST control) | 1.11 fold enrichment (6-mer frequency, TF over GST control) | 1.17 fold enrichment (6-mer frequency, TF over GST control)
2 | TCATGC | 1.17 fold enrichment (6-mer frequency, TF over GST control) | 1.22 fold enrichment (6-mer frequency, TF over GST control) | 1.19 fold enrichment (6-mer frequency, TF over GST control) | 1.11 fold enrichment (6-mer frequency, TF over GST control) | 1.11 fold enrichment (6-mer frequency, TF over GST control) | 1.15 fold enrichment (6-mer frequency, TF over GST control) | 1.07 fold enrichment (6-mer frequency, TF over GST control) | 1.2 fold enrichment (6-mer frequency, TF over GST control) | 1.1 fold enrichment (6-mer frequency, TF over GST control) | 1.14 fold enrichment (6-mer frequency, TF over GST control) | 1.09 fold enrichment (6-mer frequency, TF over GST control) | 1.11 fold enrichment (6-mer frequency, TF over GST control) | 1.18 fold enrichment (6-mer frequency, TF over GST control) | 1.27 fold enrichment (6-mer frequency, TF over GST control) | 1.31 fold enrichment (6-mer frequency, TF over GST control) | 1.18 fold enrichment (6-mer frequency, TF over GST control) | 1.03 fold enrichment (6-mer frequency, TF over GST control) | 1.17 fold enrichment (6-mer frequency, TF over GST control)
